TexasRed fluor: Texas Red fluorescence interference in TRb-SRC2 counter-screen | TRb/SRC2 Texas Red total fluorescence interference | Potency, µM (series often up to 106 µM), without a hit: at the highest dose fluorescence change, negative = quenching | actives 0.29% (n = 280,000) | AID 1479; active means well fitted curve in either direction with a large enough effect; inconclusive means small, poorly fitted or top-dose-only effect
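Human TRb ligand-binding domain at 0.6 uM with 20 nM Texas Red SRC2 peptide in Tris buffer containing 1 uM T3 and 5% DMSO, incubated with compound 5 h at ambient temperature. Total fluorescence (555/632 nm) calculated as parallel + 2 × perpendicular.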
Tau fluor counter: counter-screen for tau fibril formation inhibitors | tau K18 P301L Alexa594 fluorescence, heparin fibrillization | Potency, µM (titrated, usually from 57.7 µM), for the others: top-dose activity change, negative = decrease | actives 0.93% (n = 280,000); further: nearly all actives have a fitted effect of over 55% in size
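Human tau K18 P301L (15 uM unlabeled, 0.24 uM Alexa 594-labeled) in 100 mM sodium acetate pH 7 with 20 uM heparin, 6 hr at 37 C. ThT 30 uM added, 1 hr ambient; Alexa 594 FP and total fluorescence read at 555/632 nm.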
Tau ThT inhib: tau fibrillization inhibition (ThT binding); recombinant tau K18 P301L, heparin-induced fibrillization, ThT fluorescence; P10636; actives 2.1% (n = 270,000); Potency, µM (series often up to 57.4 µM), without a hit: at the top dose activity, negative = inhibition, most hits filed as inhibitors; further: nearly all actives have a fitted effect of over 55% in size
Target sequence (P10636 561-689 P618L limits assumed): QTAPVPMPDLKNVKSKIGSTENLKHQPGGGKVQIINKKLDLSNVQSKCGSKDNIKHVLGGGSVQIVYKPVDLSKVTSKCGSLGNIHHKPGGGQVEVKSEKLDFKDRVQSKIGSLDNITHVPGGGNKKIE
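Using a mix of unlabeled (15 uM) and Alexa 594-labeled (0.24 uM) tau K18 P301L, heparin-triggered fibrillization over 6 hr at 37 C was scored by ThT fluorescence.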
Tau fibril FP: tau fibrillization inhibition (FP) | P10636 | K18 P301L tau heparin fibrillization, Alexa594 FP, 6 h | Potency, µM (titrated, usually from 57.7 µM), for the others: at the top dose activity, negative = inhibition, hits mostly inhibitors | actives 0.39% (n = 280,000) | AID 1468; further: nearly all actives have a fitted effect of over 55% in size
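Quantitative HTS format: compounds meet 15 uM recombinant K18 P301L tau and Alexa 594-tau tracer in 100 mM sodium acetate pH 7; 20 uM heparin triggers fibrillization at 37 C over 6 hr; FP gives the signal.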
TRb SRC2 PPI: TRbeta-SRC2 interaction inhibition | actives 0.065% (n = 280,000) | AID 1469 | TRbeta-SRC2 peptide binding, fluorescence polarization; receptor liganded with 1 µM T3 | Potency, µM (titrated, usually from 106 µM), for the others: at the highest dose activity change, negative = inhibition, usual class: inhibitors | P10828;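 further: plate controls were bound peptide for no effect and peptide without receptor for full effect; nearly all actives have a fitted effect of over 50% in size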
Target sequence (P10828 whole entry, looked up): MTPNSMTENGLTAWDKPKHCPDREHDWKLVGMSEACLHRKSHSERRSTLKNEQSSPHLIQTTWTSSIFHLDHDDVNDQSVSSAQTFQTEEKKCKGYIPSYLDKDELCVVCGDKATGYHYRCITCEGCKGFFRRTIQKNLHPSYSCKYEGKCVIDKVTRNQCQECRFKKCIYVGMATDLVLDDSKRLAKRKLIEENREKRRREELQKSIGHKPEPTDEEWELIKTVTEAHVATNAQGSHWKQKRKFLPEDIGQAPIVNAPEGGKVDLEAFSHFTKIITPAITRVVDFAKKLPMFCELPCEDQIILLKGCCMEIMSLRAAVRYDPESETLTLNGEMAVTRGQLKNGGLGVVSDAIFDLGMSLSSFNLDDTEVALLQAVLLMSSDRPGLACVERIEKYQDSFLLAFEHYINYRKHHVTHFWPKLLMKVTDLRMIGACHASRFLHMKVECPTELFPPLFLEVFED
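Fluorescence polarization of 20 nM Texas Red SRC2 peptide with 0.6 uM human TRb ligand-binding domain, in Tris buffer with 1uM T3 and 5% DMSO. Incubated 5 hr ambient; normalized to unbound and bound controls.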
GoLoco inh red: RGS12 GoLoco-Gai1 interaction inhibition | P63096 | Gai1:RGS12 GoLoco peptide FP, rhodamine, 10 min | Potency, µM (highest dose often 61.6 µM), inactives show at the highest dose activity, negative = inhibition, actives largely listed as inhibitors | actives 0.44% (n = 230,000); active means well fitted inhibition curve with a large enough effect, not every such curve was filed as active; inactive means no such curve, though single readings can be large or run the other way; further: nearly all actives have a fitted effect of over 30% in size
* marks the source's active call; other numbers are inactive results; ? = inconclusive; . = not tested or not shown; [ ] = remark or other dose. Only some compounds are listed: those with a hit (about 3.1% of all), similar ones and a draw of the others. Unless noted, the call rests on the fitted dose curve; in most records, active means well fitted curve in the direction sought with a large enough effect; inconclusive means small, poorly fitted or top-dose-only effect, or another doubt; inactive means no such curve, though single readings can be large; an effect the other way counts as inactive or inconclusive. Unless noted, on the % scale 0 is the no-effect control and ±100 the full control effect; potency means the concentration at half of the fitted maximal effect.

SMILES	TexasRed fluor	Tau fluor counter	Tau ThT inhib	Tau fibril FP	TRb SRC2 PPI	GoLoco inh red
CCOC(=O)c1ccc(NC(=O)CC2Nc3cc(C)c(C)cc3NC2=O)cc1 (centres undefined)	-1.9%	14.1µM*[quencher]	?	9.1%	11.9%	.
Nc1nc2c(c(=O)[nH]1)C(c1ccccc1)C1=C(N2)c2ccccc2C1=O (centres undefined)	-1.3%	?	6.31µM*	6.0%	3.0%	15.3%
CCN(CC)c1ccc(C(=C2C=CC(=[N+](CC)Cc3cccc(S(=O)(=O)[O-])c3)C=C2)c2ccc(N(CC)Cc3cccc(S(=O)(=O)O)c3)cc2)cc1	11.2µM*[fluorescent]	.	.	.	11.2µM*	.
COc1ccc(-c2csc(NNC3=NCCCCC3)n2)cc1	-1.0%	-21.7%	25.1µM*	?	-3.3%	1.6%
Cc1ccc(NC(=O)Nc2nnc(CSCCOc3ccc(Cl)cc3)s2)cc1	-1.7%	-24.9%	-2.5%	?	4.5%	11.3%
CC(=O)Nc1ccc(OS(=O)(=O)c2ccc(C(C)(C)C)cc2)cc1	-2.4%	?	-8.4%	?	-5.4%	8.6%
Oc1ccc(/C(Cc2ccc3ccccc3n2)=N\Nc2ccccc2)c(O)c1	-0.7%	11.2µM*[quencher]	11.2µM*	1.5%	2.2%	11.0%
Cc1ccc2[nH]c(-c3cccc(N)c3)cc2c1	-8.9%	14.1µM*[quencher]	10µM*	?	-0.3%	1.5%
Cc1ccc(NC(=O)CSc2nc3ccc(NC(=O)c4cccs4)cc3s2)cc1	-15.1%	?	1.6%	?	9.2%	.
COc1ccccc1NC(=O)Cc1csc(NC(=S)Nc2ccc(C)cc2)n1	3.2%	12.6µM*[quencher]	-5.4%	?	6.6%	-0.4%
Cc1nn(-c2ccccc2)c2nc(-c3cccs3)cc(C(=O)NN)c12	-4.6%	-27.2%	2.5%	?	0.5%	20.0%
Cc1ccc(Nc2cc(C(=O)NCCCN3CCOCC3)c3ccccc3n2)c(C)c1	-2.4%	-19.1%	-4.1%	6.1%	-5.4%	3.3%
COc1ccc(C2Nc3cccc4cccc(c34)N2)cc1	-2.1%	?	15.8µM*	-14.8%	7.2%	0.3%
CCN1CCN(c2cc(C)c3cc(NC(=O)/C=C/c4ccc(C)cc4)ccc3n2)CC1	-2.9%	14.1µM*[quencher]	4.47µM*	10.4%	8.1%	.
CC(C)c1ccc2c(c1)C1(NN=C(c3ccccc3)S1)C(=O)N2 (centres undefined)	-5.8%	?	25.1µM*	13.7%	-13.3%	14.4%
CCN1C(=O)/C(=C/C=C2/Sc3ccc4ccccc4c3N2CCO)SC1=S	21.8%	?	?	-7.9%	19.2%	234.7%
CC1(C)CC(=O)C2=C(C1)NC1=C(C(=O)c3ccccc31)C2c1cc([N+](=O)[O-])ccc1O (centres undefined)	-5.3%	15.8µM*[quencher]	14.1µM*	6.7%	-0.7%	7.1%
CCOc1nc(NC(=O)NC(=O)c2ccccc2)nc(-c2ccccc2)n1	-1.2%	5.2%	0.6%	-0.2%	-10.3%	3.8%
COc1cccc(NC(=S)N(CCc2c(C)[nH]c3ccc(C)cc23)Cc2cccs2)c1	-0.8%	-8.4%	-2.8%	6.0%	-2.8%	14.3%
COc1ccc(C(=O)/C(C#N)=N/Nc2ccc([N+](=O)[O-])cc2)cc1	-2.9%	?	3.98µM*	1.3%	2.5%	53.9%
COc1cc(C)c2c(c1C=O)Oc1c(c(C)c(O)c3c1C(O)OC3=O)OC2=O (centres undefined)	?	?	14.1µM*	25.1µM*	?	-14.7%
COc1cc(C=O)ccc1Oc1nc(Nc2ccc(F)cc2F)nc(N2CCOCC2)n1	-0.5%	-4.5%	-12.0%	1.0%	2.0%	16.5%
CCC1=C/C(=C/N(C)c2ccccc2)C(=O)S1	0.1%	?	25.1µM*	?	-6.0%	17.8%
CNS(=O)(=O)c1ccc2c(c1)NC(=O)C1CCCN21 (centres undefined)	-0.9%	-11.2%	?	?	3.9%	19.0%
COc1ccc(-c2[nH]c(-c3ccccc3)nc2SCC(=O)Nc2ccc3c(c2)OCO3)cc1	-3.1%	12.6µM*[quencher]	?	4.8%	-1.5%	.
SMILES	TexasRed fluor	Tau fluor counter	Tau ThT inhib	Tau fibril FP	TRb SRC2 PPI	GoLoco inh red
COc1ccc(N=C2SCC(c3ccc(C)cc3)=NN2CCO)cc1	-3.8%	?	?	13.0%	3.9%	15.8%
CCc1nc(C)cc2c1sc1ccccc12	-0.8%	-7.9%	-13.9%	-3.9%	0.9%	-0.6%
CCc1cc2c(cc3c(=O)n(CC(=O)NCCCN4CC(C)CC(C)C4)ncn32)s1 (centres undefined)	0.5%	-9.7%	-12.2%	6.2%	-3.3%	-5.9%
O=C1/C(=C/c2cccnc2)SC(=S)N1c1ccccc1	2.7%	-6.8%	-15.5%	-9.4%	-15.7%	14.9%
CCN1CC2=C(OC(N)=C(C#N)C2c2cccs2)/C(=C\c2cccs2)C1 (centres undefined)	0.5%	?	14.1µM*	-13.0%	-7.0%	38.4%
CCC(C)(C)C(=O)Nc1cc([N+](=O)[O-])ccc1F	0.1µM*[quencher]	-3.6%	-3.3%	4.7%	-21.5%[53 µM]	-8.6%
C=CCN1C(=O)/C(=C/c2ccc(O)c(OC)c2)S/C1=N/c1nccs1	-6.8%	28.2µM*[quencher]	?	0.4%	8.9%	158.7%
COc1ccc2ccccc2c1C1CC(=O)N2CN(C)CSC2=C1C#N (centres undefined)	-0.5%	-26.4%	22.4µM*	22.4µM*	1.1%	-29.4%
O=C(Nc1ccc2c(c1)CCC2)c1cc(S(=O)(=O)N2CCN(c3ccccc3)CC2)ccc1Cl	44.7µM*[fluorescent]	-12.0%	-9.0%	-7.9%	20.7%	169.8%
Cc1ccc(-c2[nH]c3ccccc3c2C(C[N+](=O)[O-])c2ccco2)cc1 (centres undefined)	4.0%	12.6µM*[quencher]	?	-15.0%	-14.3%	25.3%
CCc1ccc(S(=O)(=O)c2cn(C)c3cc(N4CCCCC4C)c(F)cc3c2=O)cc1 (centres undefined)	112µM*[quencher]	2.2%	-3.4%	-1.9%	-24.0%	.
CCN(CC)c1ccc(/C=N/Nc2nc3ccccc3[nH]2)c(O)c1	-10.7%	17.8µM*[quencher]	14.1µM*	2.0%	1.8%	60.0%
Cc1ccc(NC(=O)CSc2nc3c(cc2C#N)C(=O)CCC3)cc1S(=O)(=O)N(C)C	-1.3%	-11.5%	-11.0%	-8.3%	0.7%	15.0%
COc1cc2c(cc1OC)C(c1ccccc1)=NCC2	-1.1%	-0.5%	-0.4%	2.6%	2.8%	3.6%
Cc1ccc(CNC(=O)/C=C/c2ccc(Br)o2)cc1	7.8%	-19.1%	?	-11.3%	2.0%	-3.3%
COc1ccc2c(/C=N/NS(=O)(=O)c3ccc(C)cc3)c[nH]c2c1	-4.0%	12.6µM*[quencher]	?	13.1%	-4.2%	9.0%
O=C(N/C=C/c1ccccc1)Nc1ccc(Cl)cc1	0.5%	5.01µM*[quencher]	?	?	3.6%	5.6%
COc1ccc(NC(=O)N2CCC(n3c(C)nc4cccnc43)CC2)cc1OC	0.9%	-8.7%	-11.7%	2.7%	1.2%	.
O=C(CNS(=O)(=O)c1ccccc1F)Nc1ccc(N2CCOCC2)cc1	-0.9%	-9.1%	?	8.3%	-24.5%	3.8%
